Where “and” joins values, the source holds several entries; their conditions need not be identical. Equal values may be shown once. Some structures have more than one record in an assay (separate samples or runs), and their calls can disagree. Calls of active or inactive are those of the source. The calls were made as follows: active = hit-call score of the fitted dose curve at least 0.9, where 1 is the maximum; inactive = score below 0.9.
Experiment: BSK_SAg_Proliferation: Cell Proliferation Assessment in the BioMAP Diversity Plus: SAg Assay (AID 2283095)
Details: primary human HUVEC with PBMC
Description: BSK_SAg is a cell-based, multiplexed-readout assay that uses umbilical vein endothelium and peripheral blood mononuclear cells, a human vascular primary cell co-culture, with measurements taken at 24 hours after chemical dosing in a 96-well plate.BSK_SAg_Proliferation is an assay component in the BSK_SAg assay. It measures protein content, a form of viability reporter, as detected with absorbance signals by Sulforhodamine staining technology. Data from the assay component BSK_SAg_Proliferation was analyzed into 1 assay endpoint. This assay endpoint, BSK_SAg_Proliferation, was analyzed with bidirectional fitting relative to DMSO as the negative control and baseline of activity. Using a type of viability reporter, measures of total protein for gain or loss-of-signal activity can be used to understand the viability at the cellular-level. Furthermore, this assay endpoint can be referred to as a secondary readout, because this assay has produced multiple assay endpoints where this one serves a viability function. To generalize the intended target to other relatable targets, this assay endpoint is annotated to the cell cycle intended target family, where the subfamily is proliferation.
The levels of cell surface (or secreted, indicated by the prefix "s") biomarker endpoints were measured by ELISA. Overt cytotoxicity to cells in confluent adherent cultures (all systems other than the BT system) was assessed by measuring total protein levels using sulforhodamine B (SRB) staining in parallel cultures at the time of biomarker measurements, indicated as SRB endpoints. For proliferation assays for adherent cell types, individual cell types are cultured at sub-confluence and relative cell numbers quantified by SRB staining at time points optimized for each system (48 h: 3C and CASM3C systems; 72 h: BT and HDF3CGF systems; 96 h: SAg system). SRB was performed by staining cells with 0.1% SRB after fixation with 10% TCA and reading wells at 560 nm.Viability and proliferation of PBMC (T cells) was quantified by Alamar Blue reduction for the SAg and BT systems. For PBMC viability (referred to as PBMC Cytotoxicity within the assay endpoint names), cells were plated (75,000/well in a 96-well plate) and then chemical samples added for 1 h before addition of activators, SEB and TSST-1 (20 ng/mL final concentration each). Cells were incubated for 90 h. Then, Alamar Blue (20 uL/well) (Invitrogen, Cat DAL1100) was added for 6 h, and the plates were read with a fluorescence microplate reader at 546/580 nm (excitation/emission). For PBMC proliferation, cells were plated and activated as above but incubated for only 16 h prior to addition of Alamar Blue. Plates were read after 6 h.

SMILES	outcome	AC50
CO[Si](C)(CCC(F)(F)C(F)(F)C(F)(F)C(F)(F)C(F)(F)C(F)(F)F)OC	inactive	
CCOC(=O)CC(=O)C(F)(F)C(F)(F)F	inactive	
O=C=NCc1cccc(CN=C=O)c1	inactive	
NC(=O)C(F)(F)C(F)(F)C(F)(F)F	inactive	
CC1=CC2C3C=CC(C3)C2C1C (stereo not given)	inactive	
O=C(c1ccccc1)c1ccc(O)cc1O	inactive	
O=S(=O)(Cl)C(F)(F)C(F)(F)C(F)(F)C(F)(F)C(F)(F)C(F)(F)C(F)(F)C(F)(F)F	inactive	
CCN=C1C=CC(=C(c2ccc(N(CC)CC)cc2)c2ccc(N(CC)CC)cc2)c2ccccc21		419 nM (active) and 401 nM (active)
C=C(C)C(=O)OCC(F)(F)C(F)(F)C(F)(F)C(F)F	inactive	
O=C(O)C(F)(F)C(F)(F)C(F)(F)C(=O)O	inactive	
O=C(O)C(F)(F)C(F)(F)C(F)(F)OC(F)(F)F	inactive	
CC(C)(C)c1cc(CCC(=O)NCCCCCCNC(=O)CCc2cc(C(C)(C)C)c(O)c(C(C)(C)C)c2)cc(C(C)(C)C)c1O	inactive	
FC(F)(F)C(F)(F)C(F)(F)CC1CO1 (stereo not given)	inactive	
CCN(CC)c1ccc2c(c1)Oc1cc(N(CC)CC)ccc1C21OC(=O)c2ccccc21		10 µM (active)
O=C(O)C(F)(F)C(F)(F)C(F)(F)C(F)(F)C(F)(F)C(F)(F)C(F)F	inactive	
OCC(F)(F)C(F)(F)C(F)(F)C(F)(F)C(F)(F)C(F)(F)C(F)(F)C(F)(F)CO	inactive	45.5 µM (active)
NC(O)(C(F)(F)F)C(F)(F)F	inactive	
Cc1cc(O)c(C(C)(C)C)cc1C(C)(C)C		3.82 µM (active)
CNS(=O)(=O)C(F)(F)C(F)(F)C(F)(F)C(F)(F)C(F)(F)C(F)(F)C(F)(F)C(F)(F)F	inactive	
OC(O)C(F)(F)C(F)(F)F	inactive	

SMILES	outcome	AC50
CCN(CC)c1ccc(C=O)c(O)c1	inactive	
NCC(F)(F)C(F)(F)C(F)(F)C(F)(F)C(F)(F)C(F)(F)F	inactive	
CC(C)CCCC(C)CCO (stereo not given)		20 µM (active)
NC(=O)C(F)(F)C(F)(F)C(F)(F)C(F)(F)C(N)=O	inactive	
O=C(O)C(F)(F)C(F)(F)C(F)(F)OC(F)(C(F)(F)F)C(F)(F)F	inactive	
FC(F)(F)C(F)(F)C(F)(F)C(F)(F)C(F)(F)C(F)(F)CC[Si](Cl)(Cl)Cl	inactive	
CN(C(=O)C(F)(F)C(F)(F)C(F)(F)F)[Si](C)(C)C	inactive	
Cc1ccc(S(=O)(=O)C(I)I)cc1		0.866 µM (active)
OCCCC(F)(F)C(F)(F)C(F)(F)C(F)(F)C(F)(F)C(F)(F)C(F)(F)C(F)(F)F		10.2 µM (active) and 14.6 µM (active)
CCN(CC)c1ccc(N=Nc2ccccc2)cc1		12.7 µM (active)
O=C(Cl)C(F)(F)C(F)(F)C(F)(F)C(F)(F)C(F)(F)C(F)(F)F	inactive	
OCC(F)(F)C(F)(F)C(F)(F)CO	inactive	
Brc1nc2ccccc2s1	inactive	
Cc1cc(C)c(O)c(C(C)(C)C)c1		31.2 µM (active)
O=C(O)CCC(F)(F)C(F)(F)C(F)(F)F	inactive	
C[Si](Cl)(Cl)CCC(F)(F)C(F)(F)C(F)(F)C(F)(F)C(F)(F)C(F)(F)F	inactive	
O=C(Cl)C(F)(F)C(F)(F)C(F)(F)C(F)(F)C(F)(F)C(F)(F)C(F)(F)F	inactive	
OCCCCC(F)(F)C(F)(F)C(F)(F)C(F)(F)F	inactive	
Nc1cc([N+](=O)[O-])cc(Cl)c1O	inactive	

Source: PubChem BioAssay (EPA / NIEHS)
